This is an account of results in the supplement of paper PMC9446081.

± gives the standard deviation of the averaged measurements.

Chain of MurC (C4ZRI6 whole entry, looked up): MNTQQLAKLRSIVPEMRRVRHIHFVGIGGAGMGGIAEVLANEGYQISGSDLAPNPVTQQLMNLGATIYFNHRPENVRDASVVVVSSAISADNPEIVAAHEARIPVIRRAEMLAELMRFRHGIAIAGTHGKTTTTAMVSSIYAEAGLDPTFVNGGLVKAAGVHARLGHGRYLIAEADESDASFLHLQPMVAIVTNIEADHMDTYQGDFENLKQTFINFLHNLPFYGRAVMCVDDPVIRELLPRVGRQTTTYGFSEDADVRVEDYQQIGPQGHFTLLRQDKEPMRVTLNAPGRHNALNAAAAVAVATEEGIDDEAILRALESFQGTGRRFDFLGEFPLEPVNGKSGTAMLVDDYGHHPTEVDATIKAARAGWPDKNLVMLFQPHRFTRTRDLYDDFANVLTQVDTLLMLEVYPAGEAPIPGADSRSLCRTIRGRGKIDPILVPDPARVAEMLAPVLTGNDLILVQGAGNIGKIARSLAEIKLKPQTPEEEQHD

The assay concerns the target MurC (UniProt C4ZRI6). Description: relative enzymatic activity vs untreated control (fraction); higher = less inhibition. The settings on record: 100 µM; incubation time: 2 h at 37 C. As to the method:
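In vitro enzymatic inhibition assays (ProFoldin kits) for 12 purified essential E. coli enzymes or complexes, each treated with 218 active antibacterial compounds at 100 µM for 2 h at 37°C. Read-outs were fluorescence or absorbance (phosphate detection, dye binding), converted to activity via standard curves and expressed relative to untreated DMSO controls.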
For the compound `N[C@@H]1CC[C@@H](c2ccc(Cl)c(Cl)c2)c2ccccc21`, the relative enzymatic activity worked out at 0.806 ± 0.12.
`O=C1CN(N=Cc2ccc([N+](=O)[O-])o2)C(=O)N1` had a relative enzymatic activity of 1.051 ± 0.0033.
With `O=C(NC(CO)C(O)c1ccc([N+](=O)[O-])cc1)C(Cl)Cl` (stereo not given), the relative enzymatic activity was determined as 1.04 ± 0.033.
For `NCc1ccccc1CC(=O)NC1C(=O)N2C(C(=O)O)=C(CSc3nnnn3CC(=O)O)CSC12` (stereo not given), the relative enzymatic activity was determined as 1.05 ± 0.17.
The compound `CCN1CCN(C(=O)NC(C(=O)NC2C(=O)N3C(C(=O)O)=C(CSc4nnnn4C)CSC23)c2ccc(O)cc2)C(=O)C1=O` (stereo not given) had a relative enzymatic activity of 0.942 ± 0.1.
`Cl.NC1CCN(c2c(F)cc3c(=O)c(C(=O)O)cn(C4CC4)c3c2Cl)C1` (stereo not given) yielded a relative enzymatic activity of 1.06 ± 0.063.
`NCC1OC(OC2C(N)CC(N)C(OC3OC(CO)C(O)C(N)C3O)C2O)C(N)CC1O` (stereo not given) had a relative enzymatic activity of 1.11 ± 0.046.
Consider `CCn1cc(C(=O)O)c(=O)c2cc(F)c(N3CCN(C)CC3)cc21.CS(=O)(=O)O`, for which the relative enzymatic activity is 1.02 ± 0.013.
`Oc1c(Cl)cc(Cl)c(Cl)c1Cc1c(O)c(Cl)cc(Cl)c1Cl` registered a relative enzymatic activity of 3.59 ± 0.79.
Consider `CS(=O)(=O)c1ccc(C(O)C(CF)NC(=O)C(Cl)Cl)cc1` (stereo not given), for which the relative enzymatic activity came out at 1.04 ± 0.036.
`CCCCCCCCCCCCCCCC[N+](C)(C)Cc1ccccc1.[Cl-]` showed a relative enzymatic activity of 0.176 ± 0.051.
`O=C1C=CC(=O)N1` yielded a relative enzymatic activity of 0.992 ± 0.03.
For `COC1(NC(=O)CSCC#N)C(=O)N2C(C(=O)[O-])=C(CSc3nnnn3C)CSC21.[Na+]` (stereo not given) the value was 1.59 ± 0.09.
In turn, `CN(C)C1C(O)=C(C(N)=O)C(=O)C2(O)C(O)=C3C(=O)c4c(O)ccc(Cl)c4C(C)(O)C3CC12.Cl` (stereo not given) registered a relative enzymatic activity of 1.05 ± 0.02.
For `CC(NCCCc1cccc(C(F)(F)F)c1)c1cccc2ccccc12.Cl` (stereo not given), the relative enzymatic activity came to 0.985 ± 0.092.
`Nc1ncn(C2OC(CO)C(O)C2O)c(=O)n1` (stereo not given) returned a relative enzymatic activity of 0.989 ± 0.025.
Regarding `CON=C(C(=O)NC1C(=O)N2C(C(=O)[O-])=C(CSc3nc(=O)c([O-])nn3C)CSC12)c1csc(N)n1.O.O.O.[Na+].[Na+]` (stereo not given), the relative enzymatic activity was 1.041 ± 0.0071.
Then `O=C1OC(=O)[C@H]2[C@@H]1[C@H]1CC[C@H]2O1`, with 1.18 ± 0.093.
On to `CNC1C(OC2C(OC3C(O)C(O)C(NC(=N)N)C(O)C3NC(=N)N)OC(C)C2(O)CO)OC(CO)C(O)C1O.O=S(=O)(O)O` (stereo not given), for which the relative enzymatic activity stood at 1.1 ± 0.059.
As for `Cn1cc(-c2[nH]c3cc(NC(=O)[C@H](N)C4CCCCC4)cc4c3c2C=NNC4=O)cn1`, the relative enzymatic activity amounted to 0.943 ± 0.039.
`CCC(C)CCCCC(=O)NC(CCN)C(=O)NC(C(=O)NC(CCN)C(=O)NC1CCNC(=O)C(C(C)O)NC(=O)C(CCN)NC(=O)C(CCN)NC(=O)C(CC(C)C)NC(=O)C(Cc2ccccc2)NC(=O)C(CCN)NC1=O)C(C)O.O=S(=O)(O)O` (stereo not given) came in with a relative enzymatic activity of 0.986 ± 0.057.
On to `Cc1cc(C2CCCCC2)n(O)c(=O)c1.NCCO`, for which the relative enzymatic activity was 1.18 ± 0.057.
For `CNC1C(O)C(NC)C2OC3(O)C(=O)CC(C)OC3OC2C1O.Cl.Cl` (stereo not given) the value was 0.914 ± 0.024; for `NC[C@H]1O[C@H](O[C@H]2[C@H](O)[C@@H](O[C@H]3O[C@H](CO)[C@@H](O)[C@H](N)[C@H]3O)[C@H](N)C[C@@H]2N)[C@H](N)C[C@@H]1O`, 0.918 ± 0.078; for `CN(C)[C@@H]1C(=O)[C@@H](C(N)=O)C(=O)[C@@]2(O)C(=O)[C@H]3C(=O)c4c(O)ccc(Cl)c4[C@@H](O)[C@H]3C[C@@H]12`, 1.009 ± 0.01.
Then `C[C@H]1COc2c(C3(N)CC3)c(F)cc3c(=O)c(C(=O)O)cn1c23`, with 1.01 ± 0.03.
For `COC12C(COC(N)=O)C3=C(C(=O)C(C)=C(N)C3=O)N1CC1NC12` (stereo not given) the value was 0.719 ± 0.092; for `O=C(O)P(=O)(O)O`, 0.972 ± 0.058.
As for `O=C1NCCN1c1ncc([N+](=O)[O-])s1`, the relative enzymatic activity was 1.008 ± 0.01.
In the case of `CC(O)C1C(=O)N2C(C(=O)O)=C(SC3CNC(C(=O)N(C)C)C3)C(C)C12` (stereo not given), the relative enzymatic activity amounted to 0.359 ± 0.25.
Then `CO/N=C(\C(=O)N[C@@H]1C(=O)N2C(C(=O)O)=C(CSC(=O)c3ccco3)CS[C@H]12)c1csc(N)n1`, with 0.977 ± 0.095; and `CCCC[P+](CCCC)(CCCC)Cc1ccc(NC(=O)[C@H](Cc2ccc3ccccc3c2)N/C(=N/C2CCCCC2)NC2CCCCC2)cc1`, with 0.557 ± 0.44.
In turn, `COc1cc2c(cc1OC)C(=O)C(CC1CCN(Cc3ccccc3)CC1)C2.Cl` (stereo not given) came in with a relative enzymatic activity of 0.993 ± 0.29.
`CCCC[P+](CCCC)(CCCC)Cc1ccc(NC(=O)[C@@H](Cc2ccc3ccccc3c2)N=C(NC2CCCCC2)NC2CCCCC2)cc1` yielded a relative enzymatic activity of 0.817 ± 0.36.
Take `O=C1CN(/N=C/c2ccc([N+](=O)[O-])o2)C(=O)N1`: the relative enzymatic activity was 1.33 ± 0.34.
`CC1(C)S[C@@H]2[C@H](NC(=O)[C@H](N)c3ccccc3)C(=O)N2[C@H]1C(=O)OCOC(=O)[C@@H]1N2C(=O)C[C@H]2S(=O)(=O)C1(C)C`: the relative enzymatic activity was 1.08 ± 0.1.
In the case of `COC1=C(OC)C(=O)C(CCCCCCCCCC[P+](c2ccccc2)(c2ccccc2)c2ccccc2)=C(C)C1=O`, the relative enzymatic activity is 0.344 ± 0.24.
The compound `O=C1OCCN1N=Cc1ccc([N+](=O)[O-])o1` returned a relative enzymatic activity of 1.03 ± 0.054.
As to `O=C(O)c1cn(C2CC2)c2cc(N3CCC(O)(COc4ccc(N5C[C@H](CO)OC5=O)cc4F)CC3)c(F)cc2c1=O`, the relative enzymatic activity turned out to be 1.38 ± 0.025.
`Cc1nnc(SCC2=C(C(=O)[O-])N3C(=O)C(NC(=O)Cn4cnnn4)C3SC2)s1.[Na+]` (stereo not given): the relative enzymatic activity stood at 1.05 ± 0.11.
